Structures are written as SMILES. About 340 (0.34%) of roughly 99,000 compounds were called active. The entries come from a sample that favours actives as a whole. Unmarked numbers belong to inactive results. Rule as the data show it: active = TR-FRET ratio above about 2300; inactive = the rest.

A short description of this experiment: signal artefacts in PPARgamma/SRC-1 readout – biochemical, TR-FRET emission ratio, artefact control for PPARgamma SRC-1 recruitment agonists, primary screen (AID 1051). Particulars: TR-FRET detection artefact counter-screen, at 8 µM, stronger effect = higher value.
On to `O=C(NCCCNc1ccc([N+](=O)[O-])cc1Cl)c1ccccc1F`, for which the TR-FRET ratio is 1920.

With `COc1cc(NC(=O)COC(=O)CSc2ccc3ccccc3c2)c(C)cc1[N+](=O)[O-]`, the TR-FRET ratio was 1730.

On to `CN(C(=O)CSc1nncc2ccccc12)C1CCCCC1`, for which the TR-FRET ratio is 1810.

Regarding `COc1ccc(OCC(=O)Nc2nnc(-c3ccco3)s2)cc1`, the TR-FRET ratio is 2500 (active).

On to `CCOc1cc(CNn2c(C)nnc2SCC(=O)NC(C)(C)C)ccc1OCC(=O)NC(C)(C)C`, for which the TR-FRET ratio was 1840.

On to `O=C(O)Cc1sc(-c2ccc(C(=O)O)cc2)nc1-c1ccccc1`, for which the TR-FRET ratio is 1940.

In the case of `CCC(=O)N1c2ccccc2NC2=C(C(=O)CCC2)C1c1ccco1` (centres undefined), the TR-FRET ratio was 1690.

For `COc1cc(/C=C/C(=O)OCC(=O)N2CCOCC2)ccc1OCC#N`, the TR-FRET ratio was 1960.

In the case of `CCSC1=NCCN1C(=O)c1ccc(S(=O)(=O)N(CC)CC)cc1`, the TR-FRET ratio was 1800.

As to `CC(=O)Nc1ccc(/C=N/NC(=O)c2cccs2)cc1`, the TR-FRET ratio was 1750.

Consider `Cc1cc(CNCc2c(C(=O)N(C)Cc3ccccc3)nc3ccccn23)nn1C`, for which the TR-FRET ratio is 1760.

On to `CC1(C)C(C=C(Cl)Cl)C1C(=O)N(Cc1ccc(Cl)cc1)C1CCS(=O)(=O)C1` (centres undefined), for which the TR-FRET ratio is 1570.

Take `COC(=O)c1ccc(CN2CCN(CCCc3ccccc3)C(CCO)C2)cc1` (centres undefined): the TR-FRET ratio was 1770.

`CN1CCN(S(=O)(=O)c2cccc(C(=O)N3CCc4ccccc43)c2)CC1`: the TR-FRET ratio is 1760.

On to `O=C(CSc1cccc[n+]1[O-])NCCCc1ccccc1`, for which the TR-FRET ratio is 1620.

Take `N#Cc1ccc(C(=O)Nc2nc(-c3cccs3)c(C(=O)C(F)(F)F)s2)cc1`: the TR-FRET ratio was 2000.

`CCN1CCN(CC(=O)c2cc(OC)c(OC)c(OC)c2)CC1`: the TR-FRET ratio is 1990.

`O=C(CCN1C(=O)c2ccccc2C1=O)NNC(=O)c1ccc(Cl)cc1Cl`: the TR-FRET ratio is 2130.

On to `COc1ccc(CCC(=O)OCC(=O)Nc2ccc(C)c(S(=O)(=O)N(C)C)c2)cc1`, for which the TR-FRET ratio is 1760.

In the case of `COc1cccc(NC(=S)NC(=O)c2c(Cl)c(C)nn2C)c1`, the TR-FRET ratio is 2600 (active).

For `CN(NC(=O)C1CC(=O)N(c2ccccc2)C1)C1=NS(=O)(=O)c2ccccc21` (centres undefined), the TR-FRET ratio is 1810.

With `Cc1nc(N)c(Br)c(C)c1Br`, the TR-FRET ratio was 1890.

As to `CC(=O)NC1=NN(C(C)=O)C(C)(c2ccc(C)cc2)S1` (centres undefined), the TR-FRET ratio was 1950.

With `O=C(c1ccc(OC2CCN(Cc3ccccn3)CC2)cc1)N1CCCCCC1`, the TR-FRET ratio is 1590.

With `Cc1nc2ccccc2c(C)c1C(=O)c1ccc(F)cc1`, the TR-FRET ratio was 1400.

Turning to `CC(=O)Nc1ccc(S(=O)(=O)Nc2ccc(-c3ccc4nnc(C)n4n3)cc2)cc1`, the TR-FRET ratio is 1930.

Turning to `O=C(C1CC1)N1N=C2CCCCC2C1(O)C(F)(F)F` (centres undefined), the TR-FRET ratio is 1750.

Regarding `COC(=O)c1c(C)[nH]c(C)c1-c1ccc([N+](=O)[O-])cc1`, the TR-FRET ratio was 1710.

On to `Cc1ccc(Sc2ccncc2S(N)(=O)=O)cc1`, for which the TR-FRET ratio was 1560.

Take `CSc1ccc(/C=N/N2CCN(Cc3ccccc3Cl)CC2)cc1`: the TR-FRET ratio is 1700.

As to `O=C(Cc1cccs1)Nc1cccc(-c2nc3ccccc3[nH]2)c1`, the TR-FRET ratio was 1820.

As to `C=CCO/N=C/C1=C(O)C(C(=O)OC)C(C)(C)CC1=O` (centres undefined), the TR-FRET ratio was 1870.

For the molecule `CCC(C)NC(=O)/C=C/c1ccc(S(=O)(=O)NCc2ccco2)cc1` (centres undefined), the TR-FRET ratio is 1910.

Take `COc1ccc(N2CCN(CCCNC(=O)C3CCN(S(=O)(=O)N4CCOCC4)CC3)CC2)cc1`: the TR-FRET ratio is 1660.

Regarding `COc1ccccc1-c1nnc(NC(=O)c2cccc(N3C(=O)CCC3=O)c2)o1`, the TR-FRET ratio was 1920.

Turning to `O=C(Nc1ccc([N+](=O)[O-])cc1)C1(c2ccccc2)CCOCC1`, the TR-FRET ratio is 1740.

For the molecule `COC(=O)c1ccc(NC(=S)Nc2cccc(C)n2)cc1`, the TR-FRET ratio is 1830.

Consider `Cc1nc(N2CCC(C)CC2)c2c(C)c(C(=O)Nc3cc(F)ccc3C)sc2n1`, for which the TR-FRET ratio is 2400 (active).

With `O=C(COC(=O)c1cc(S(=O)(=O)N2CCCCC2)ccc1Cl)NCc1ccco1`, the TR-FRET ratio was 1930.

With `CN1CCN(C(=O)N2c3ccccc3CCc3ccccc32)CC1`, the TR-FRET ratio is 1720.

In the case of `O=C(CCC1CCCN(C(=O)Cc2ccc(F)cc2)C1)N1CCN(c2ccccn2)CC1` (centres undefined), the TR-FRET ratio is 1640.

As for `O=c1c2ccccc2c(-c2ccccc2)nn1Cc1ccccc1`, the TR-FRET ratio is 1740.

`CCOC(=O)CCCNC(=O)COC(=O)/C=C/c1ccc2c(c1)OCO2`: the TR-FRET ratio was 1620.

In the case of `CN1CCN(CC#CCC2(O)c3ccccc3-c3ccccc32)CC1`, the TR-FRET ratio was 1610.

`O=C(COC(=O)/C=C/c1cccc(Cl)c1)NCCc1ccccc1`: the TR-FRET ratio is 1750.

Turning to `CCc1nnc(NC(=O)/C=C/c2ccc(C)o2)s1`, the TR-FRET ratio was 1650.

With `CC(=O)N1c2ccccc2N(Cc2ccc([N+](=O)[O-])cc2)C(=O)C1(C)C`, the TR-FRET ratio is 1840.

Take `CC(OC(=O)CNS(=O)(=O)/C=C/c1ccccc1)C(=O)Nc1ccc(S(=O)(=O)N2CCCC2)cc1` (centres undefined): the TR-FRET ratio was 1670.

Turning to `CCOC(=O)Cc1csc(NC(=O)COc2ccc3c(C)cc(=O)oc3c2)n1`, the TR-FRET ratio was 2450 (active).

Regarding `COc1cccc(-n2nc(C(=O)N3CCN(Cc4ccccc4)CC3)c3ccccc3c2=O)c1`, the TR-FRET ratio is 1300.

Turning to `N#Cc1c(-c2ccc(Cl)cc2)c2c([nH]c1=S)CCCC2`, the TR-FRET ratio was 2380 (active).

For `O=S(=O)(NCc1ccccc1)c1ccc(S(=O)(=O)N2CCCC2)cc1`, the TR-FRET ratio is 1770.

Take `Cc1ccnc(NS(=O)(=O)c2ccc(NC(=O)c3ccc(S(=O)(=O)N(C)C)cc3)cc2)n1`: the TR-FRET ratio is 1700.

For `O=C(Nc1ccc(N2CCN(C(=O)c3cccs3)CC2)cc1)c1cccnc1Cl`, the TR-FRET ratio is 1580.

For the molecule `CSc1ccc(CN2C(=O)NC3(CCCCCC3)C2=O)cc1`, the TR-FRET ratio was 1630.

In the case of `CC(C)N(C(=O)Cn1cc(SCC(=O)N2CCCC2)c2ccccc21)C(C)C`, the TR-FRET ratio was 1650.

With `Cc1c(CN2CCCC(C(=O)c3cccc(Cl)c3)C2)c(=O)n(-c2ccccc2)n1C` (centres undefined), the TR-FRET ratio was 1510.

Regarding `Cc1ccc(NS(=O)(=O)c2cccs2)cc1S(=O)(=O)N1CCCCCC1`, the TR-FRET ratio was 2400 (active).

Turning to `CC(NC(=O)CCC(=O)N1CCN(S(=O)(=O)c2ccc(Cl)cc2)CC1)c1ccccc1` (centres undefined), the TR-FRET ratio is 2170.
